PINK1 modulator = changes PINK1 expression; hit rate 0.2% among 410,000; PINK1 immunofluorescence, high-content cytometry, 24 h; Potency, µM (doses to about 76.6 µM), for the others: at the highest dose activation (PINK1 increase), hits mostly activators; active = well fitted activation curve with a large enough effect; inconclusive = small, poorly fitted or top-dose-only effect; cell line not stated here; also: % of control where 0% means no effect; nearly all actives have a fitted effect of over 65% in size
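Stable cell line, 250 cells/well, 12 h attachment; compounds pinned at 5 concentrations, 24 h; CCCP control. Fixed with nuclear dye, primary antibodies 12 h at 10 degrees C, secondary plus cell stain; laser-scanning cytometer read.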
TSG101-PTAP inh = blocks PTAP/TSG101 interaction to inhibit HIV-1 budding; AID 493005; Fluorescence polarization, FITC-PTAP peptide / Tsg101 binding; Q99816; Potency, µM (series often up to 115 µM), for the others: at the highest dose activity change, negative = inhibition, usual class: inhibitors; 340,000 tested, under 10 active; active = well fitted inhibition curve with a large enough effect in the main read-out, with a control signal flat, not every such curve was filed as active; inconclusive = small, poorly fitted or top-dose-only effect, or effect the other way, or a change in a side signal; inactive = no such curve, though single readings can be large or run the other way; also: % of control where 0% means no effect
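Fluorescence anisotropy tracks displacement of a FITC-tagged PTAP peptide (50 nM) from the Tsg101 binding domain (10 uM), following a 20 min room-temperature incubation at pH 7.5.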
Anesthetic bind = binds horse apoferritin like a general anesthetic; P02791; apoferritin/1-aminoanthracene competitive binding, fluorescence; Potency, µM (doses to about 77.5 µM), inactives show at the highest dose activity change, negative = displacement, hits mostly inhibitors; hit rate 0.074% among 350,000; also: % is scaled to controls: 0 for no effect and ±100 for the full control effect; nearly all actives have a fitted effect of over 20% in size
Target sequence (P02791 2-175 limits assumed): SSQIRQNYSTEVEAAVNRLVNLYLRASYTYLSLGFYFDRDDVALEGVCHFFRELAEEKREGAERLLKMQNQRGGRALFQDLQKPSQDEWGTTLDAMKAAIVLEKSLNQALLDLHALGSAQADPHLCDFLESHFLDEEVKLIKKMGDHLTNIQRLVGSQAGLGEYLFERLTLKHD
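10 uM apoferritin + 50% sat. 1-AMA, PBS; cpd 10 min RT; Ex380/Em535 endpoint; normalized to free probe vs complex; 4-param Hill fit; propofol titration as pos. ctrl.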
HTT aggregate = reduces HttQ103-GFP aggregates in PC12 cells; PC12 HttQ103-GFP aggregates, Acumen cytometry, 40 h; Potency, µM (doses to about 46.1 µM), for the others: top-dose activity change, negative = inhibition, most hits filed as inhibitors; hit rate 1.1% among 220,000; AID 1688; also: % is scaled to controls: 0 for no effect and ±100 for the full control effect; nearly all actives have a fitted effect of over 60% in size
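Quantitative HTS on tebufenozide-induced (100 nM) PC12 cells stably expressing polyQ103 Huntingtin exon 1–GFP. Reduction of bright GFP aggregates, detected by laser scanning cytometry after lysis, identified actives across the titration.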
HTT ATP protect = Huntington cell model cytoprotection by ATP luminescence | AID 1471 | Potency, µM (top dose mostly 56.4 µM), inactives show cytoprotection (ATP increase), hits mostly activators | hit rate 0.14% among 230,000 | PC12 HTT-Q103 induced, cytoprotection, ATP luminescence, 40 h; also: % of control where 0% means no effect; nearly all actives have a fitted effect of over 45% in size
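Cells were plated at 1500 per well in phenol red-free DMEM with 5% equine and 5% calf serum. Tebufenozide (100 nM final) and compounds were added, then ATPlite reagent, and luminescence was read.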
Epigenetic reg = derepresses silenced GFP reporter in murine cells; murine LDR cells, GFP reporter derepression, 30 h; Potency, µM (titrated, usually from 53.9 µM), without a hit: top-dose GFP activation, actives largely listed as activators; hit rate 0.2% among 280,000; also: % of control where 0% means no effect; nearly all actives have a fitted effect of over 60% in size
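Reporter derepression read as number of fluorescent GFP-positive objects, 20-120 um in size, counted by laser-scanning cytometer. Mouse LDR line with an epigenetically silenced CMV-GFP locus; compound incubation 30 h, 37 C.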
Numbers without * were called inactive; ? = inconclusive; . = not tested or not shown; [ ] = another dose, or the depositor's remark. This is one part of a sample in which hits are shown more often than they occur. Unless noted, calls follow the shape of the dose curve; as a rule, active = well fitted curve in the direction sought with a large enough effect; inconclusive = small, poorly fitted or top-dose-only effect, or another doubt; inactive = no such curve, though single readings can be large; an effect the other way counts as inactive or inconclusive. Potency is read from the fitted curve at half-maximal effect.

SMILES	PINK1 modulator	TSG101-PTAP inh	Anesthetic bind	HTT aggregate	HTT ATP protect	Epigenetic reg
CC1=Nc2ccccc2/C1=C\c1nc(-c2ccccc2)oc1O	5%	-6%	?	9%	?	0%
Cc1ccc2nc3sc(C(=O)Nc4c(C)[nH]c(=O)[nH]c4=O)c(N)c3cc2c1	?	?	1%	-29%	5%[10 µM]	?
COc1ccc(OC)c(-c2cc(Cl)c3c(c2)CC(CNC(=O)c2cccnc2SC)O3)c1 (centres undefined)	0%	.	.	.	.	.
O=S(=O)(Nc1ccc2c(c1)CCC2)c1cccs1	5%[38.3 µM]	-1%	11µM*	-3%	-14%	-4%
Cc1ccc(N2CC(NC(=O)C3CC3)CC2=O)cc1C (centres undefined)	1%	.	-6%	.	.	4%
CC(C)c1cc(NC(=O)c2ccccc2)cc(C(C)C)c1O	9%	-5%	?	11µM*	-150%	-2%
N#CC(C#N)=C1C=CC=CN1/C(=C\c1ccco1)C(=O)c1ccccc1	-1%	-2%	-21%	3.2µM*	?	8%
COc1cc(=O)n2c(c1C(=O)N(C)Cc1nonc1C)CCN(Cc1ccc(F)cc1)CC2	0%	.	.	.	.	.
O=S(=O)(NC1=NCCCCC1)c1ccc2sc(NS(=O)(=O)c3ccc4ccccc4c3)nc2c1	6%	0%	-5%	11%[9.22 µM]	30%[10 µM]	3%
Cc1cc(C)c2c(N)c(C(=O)N/N=C/c3cccs3)sc2n1	25µM*	10%	54%	-10%[9.22 µM]	-3%[10 µM]	?
O=C([C@@H]1C[C@@H](Sc2nc3ccccc3[nH]2)CN1CC1CCCCC1)N1CCOCC1	0%	.	.	.	.	.
Cn1c(=N)n(CC(=O)c2ccccc2)c2ccccc21	0%	-1%	0%	1%[9.22 µM]	-49%[10 µM]	-2%
Oc1ccc(CNc2ccccc2F)c2cccnc12	28µM*	-8%	?	?	-51%	12%
CC(C)OCc1cc(CN2CCN(c3cccc(C(F)(F)F)c3)CC2)c(O)c2ncccc12	5%	.	-4%	.	.	?
COc1ccc(Oc2cnc3ccccc3n2)cc1	0%	0%	-10%	11µM*	-30%	-3%
Oc1ccc(Cl)cc1N=Cc1sc2ccccc2c1Cl	9%	-2%	?	?	2.2µM*	14%
N#Cc1nc(-c2ccccc2)cc(-c2ccccc2)n1	2%	.	.	.	.	.
c1ccc(-c2csc3ncnc(NCCCN4CCOCC4)c23)cc1	0%	-1%	-7%	0%	-13%[10 µM]	-1%
O=C(O)c1cccc(N2C(=O)/C(=C/c3ccc(SCc4ccc(Cl)cc4)o3)SC2=S)c1	3%	29%	-11%	6%	20µM*	0%
Cc1csc(NC(=O)CSc2nnc(-c3ccncc3)n2C)n1	16%[38.3 µM]	1%	-5%	0.0008µM*	0%	1%
CC(=O)c1cccc(NC(=O)/C=C/c2ccc([N+](=O)[O-])s2)c1	18%	-3%	-3%	?	?	4µM*
CC(=O)Nc1cc(C(=O)N2CC3(C)CC2CC(C)(C)C3)cc2ncn(CCc3ccccn3)c12 (centres undefined)	0%	.	.	.	.	.
N=c1n(CC(=O)c2ccc(Br)cc2)c2ccccc2n1Cc1ccccc1	0%	1%	.	.	.	.
COc1ccc2ccccc2c1CN1CCC2(CCC(CNC(=O)c3ccccc3)O2)CC1 (centres undefined)	0%	.	.	.	.	.
O=C(Nc1cccnc1)Nc1ccccc1Cl	-4%[38.3 µM]	-6%	-1%	.	0.79µM*	4%
